Results filed as inconclusive are left out. Activity calls are given as the source filed them. Unless noted, calls come from the whole dose curve; as a rule, active = well fitted curve in the direction sought with a large enough effect in the repeat runs; inconclusive = weak or mixed curves; inactive = no such curve, though single readings can be large; an effect the other way counts as inactive or inconclusive.
Tests used:
[1] = qHTS assay to identify small molecule antagonists of the estrogen related receptor (ERR) signaling pathway - cell viability counter screen (AID 1224818); conditions: ERR reporter cell line viability counter screen; series mostly up to 46.1 µM; note: potency is the fitted concentration of half-maximal effect
Method in brief: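 ERR cells, 2,000 per well, compound added after 6 h and incubated 17.5 h at 37 C. Viability read by CellTiter-Fluor fluorescence after a further 30 min at 37 C.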

[2] = qHTS assay to identify small molecule antagonists of the estrogen related receptor (ERR) signaling pathway (AID 1224819; note: nearly all actives have a fitted effect of over 50% in size; note: potency is the fitted concentration of half-maximal effect); conditions: ERR reporter cell line, luciferase inhibition; series mostly up to 46.1 µM
Method in brief: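 ERR reporter cell line (NTP) plated at 2,000 cells/well, settled 6 h at 37C/5% CO2, then exposed to LOPAC compounds for 18 h at 37C. One-Glo luciferase luminescence read after 30 min at room temperature.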

[3] = qHTS assay to identify small molecule agonists of the estrogen related receptor (ERR) signaling pathway (AID 1224820); conditions: ERR reporter cell line, luciferase agonist mode; series mostly up to 46.1 µM
Method in brief: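 Cells: ERR line from NTP, 2,000/well. Pre-incubation 6 h, 37 C/5% CO2. Compound (DMSO) pin transfer, 18 h 37 C. One-Glo, 30 min RT, luminescence.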

[4] = tested on: estrogen-related receptor alpha (ERRalpha) with PGC-1alpha coactivator, human; experiment: qHTS assay to identify small molecule antagonists of the estrogen related receptor signaling pathway with the pleiotropic PPARgamma coactivator (PGC) (AID 1224821; calls by dose curve; note: nearly all actives have a fitted effect of over 50% in size; note: potency is the fitted concentration of half-maximal effect); conditions: ERR/PGC reporter cell line, luciferase, antagonist mode; series mostly up to 46.1 µM
Method in brief: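 Luminescent read-out (One-Glo, 30 min at room temperature) following 18 h treatment of PGC/ERR cells at 37 C with compounds delivered in DMSO. Cells had settled 6 h at 37 C/5% CO2 before dosing.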

[5] = qHTS assay to identify small molecule antagonists of the estrogen related receptor signaling pathway with the pleiotropic PPARgamma coactivator (PGC) cell viability counter screen (AID 1224822; note: potency is the fitted concentration of half-maximal effect); conditions: ERR/PGC reporter cell line viability counter screen; series mostly up to 46.1 µM
Method in brief: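 PGC/ERR cells rested 6 h, then compound-treated 17.5 h at 37 C. CellTiter-Fluor added for 30 min at 37 C, viability measured by fluorescence intensity.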

[6] = qHTS assay to identify small molecule agonists of the estrogen related receptor signaling pathway with the pleiotropic PPARgamma coactivator (PGC) (AID 1224823); conditions: ERR/PGC reporter cell line, luciferase agonist mode; series mostly up to 46.1 µM
Method in brief: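 Steps: plate PGC/ERR cells at 2,000 cells/well; incubate 6 h, 37 C/5% CO2; pin-transfer compounds (DMSO); incubate 18 h, 37 C; add One-Glo; 30 min RT; read luminescence.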

Measured: Potency

NC(CCCCCP(=O)(O)O)C(=O)O (stereo not given)
inactive: [1] | [2] | [3] | [4] | [5] | [6]

c1ccc2c(N3CCNCC3)cccc2c1
inactive: [1] | [2] | [3] | [4] | [5] | [6]

NCC(CP(=O)(O)O)c1ccc(Cl)cc1 (stereo not given)
inactive: [1] | [2] | [3] | [4] | [5] | [6]

CCCn1c(=O)c2[nH]c(C3CCCC3)nc2n(CCCOC(=O)c2ccc(S(=O)(=O)F)cc2)c1=O
inactive: [1] | [2] | [3] | [4] | [5] | [6]

CC(=O)NBr
inactive: [1] | [2] | [3] | [4] | [5] | [6]

NCCc1c[nH]c2ccc(C(N)=O)cc12
inactive: [1] | [2] | [3] | [4] | [5] | [6]

CCCN1CCO[C@@H]2c3cc(O)ccc3OC[C@H]21
inactive: [1] | [2] | [3] | [4] | [5] | [6]

CC12NC(Cc3ccccc31)c1ccccc12 (stereo not given)
inactive: [1] | [2] | [3] | [4] | [5] | [6]

CCCN(CCC)[C@@H]1CCc2ccc(O)cc2C1
inactive: [1] | [2] | [3] | [4] | [5] | [6]

CCCN1CC[C@@H]2c3cc(O)ccc3CC[C@@H]21
inactive: [1] | [2] | [3] | [4] | [5] | [6]

CC(C)NP(=O)(NC(C)C)OP(=O)(NC(C)C)NC(C)C
inactive: [1] | [2] | [3] | [4] | [5] | [6]

O=C1/C(=C/c2ccccc2)C[C@@]2(O)[C@H]3Cc4ccc(O)c5c4[C@@]2(CCN3CC2CC2)[C@H]1O5
inactive: [3] | [6]
active: [1] 8.74 µM | [2] 2.37 µM | [4] 2.2 µM | [5] 6.19 µM

CC1=NN=C(c2ccc(N)cc2)c2cc3c(cc2C1)OCO3
inactive: [1] | [2] | [3] | [4] | [5] | [6]

CC1OC1P(=O)(O)O (stereo not given)
inactive: [1] | [2] | [3] | [4] | [5] | [6]

NC(CCP(=O)(O)O)C(=O)O (stereo not given)
inactive: [1] | [2] | [3] | [4] | [5] | [6]

O=[N+]([O-])c1ccc2nc(N3CCNCC3)ccc2c1
inactive: [1] | [2] | [4] | [5] | [6]

Reference: PubChem BioAssay (Tox21)
